Experimental data from PubChem BioAssay (NCATS).
Values without a mark were called inactive. Results filed as inconclusive are left out. The source made the active and inactive calls. Unless noted, the call rests on the fitted dose curve; in most records, active means well fitted curve in either direction with a large enough effect (not every such curve was filed as active); inconclusive means small, poorly fitted or top-dose-only effect, or another doubt; inactive means flat fitted curve, though single readings scatter.

Key:
[1] = molecular target: Lysosomal acid glucosylceramidase (Homo sapiens) (UniProt P04062); assay: Glucocerebrosidase-p2 (AID 348; in the data active means potency below about 10 µM; further: potency means the concentration at half of the fitted maximal effect); settings: purified GBA, blue fluorogenic substrate, 40 min
Chain of Lysosomal acid glucosylceramidase (Homo sapiens) (P04062 whole entry, looked up): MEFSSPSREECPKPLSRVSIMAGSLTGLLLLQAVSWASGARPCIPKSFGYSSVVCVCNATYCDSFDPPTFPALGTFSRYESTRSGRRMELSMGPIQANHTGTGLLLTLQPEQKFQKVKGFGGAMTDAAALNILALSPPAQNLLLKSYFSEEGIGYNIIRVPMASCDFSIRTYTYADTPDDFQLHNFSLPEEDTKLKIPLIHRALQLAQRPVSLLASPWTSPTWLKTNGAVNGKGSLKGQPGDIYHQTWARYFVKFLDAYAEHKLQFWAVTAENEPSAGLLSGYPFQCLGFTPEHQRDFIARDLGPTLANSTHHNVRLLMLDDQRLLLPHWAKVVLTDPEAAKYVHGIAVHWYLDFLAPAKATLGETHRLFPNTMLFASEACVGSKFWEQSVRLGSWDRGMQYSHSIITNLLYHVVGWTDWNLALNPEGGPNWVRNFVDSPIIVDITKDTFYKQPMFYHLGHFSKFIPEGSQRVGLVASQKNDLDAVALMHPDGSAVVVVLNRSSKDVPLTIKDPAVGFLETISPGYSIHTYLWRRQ
Method in brief: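 Compounds titrated from 0.6 nM upwards against 0.2 nM enzyme in pH 5.9 citric acid/KH2PO4, taurocholate, tween-20; blue fluorogenic substrate 80 uM, 40 min room temperature, stopped and read Ex 365/Em 440 for AC50.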

[2] = AP1 Signaling Pathway (AID 357); settings: ME-180 AP-1-bla reporter, EGF-induced, beta-lactamase ratio, 5 h; at 7.69 µM (top of the series) unless noted;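 further: ME-180 reporter cells stimulated with EGF at its EC50 level; on the % scale 0 is the no-effect control and ±100 the full control effect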
Method in brief: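 Beta-lactamase reporter under AP-1 response element, ME-180 background. Stimulus: EC50 EGF. Compound exposure 5 h, 37 °C. Detection: CCF4, 2.5 h RT, 460/530 nm. Values: AC50 from titration.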

[3] = molecular target: Cytochrome P450 1A2 (Homo sapiens) (UniProt P05177); assay: p450-cyp1a2 (AID 410; calls by dose curve; further: potency means the concentration at half of the fitted maximal effect;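 on activity change, negative = inhibition: -100% = full effect of reference inhibitor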); settings: recombinant CYP1A2, luciferin-ME demethylation, luminescence; series mostly up to 11.4 µM
Chain of Cytochrome P450 1A2 (Homo sapiens) (P05177 whole entry, looked up): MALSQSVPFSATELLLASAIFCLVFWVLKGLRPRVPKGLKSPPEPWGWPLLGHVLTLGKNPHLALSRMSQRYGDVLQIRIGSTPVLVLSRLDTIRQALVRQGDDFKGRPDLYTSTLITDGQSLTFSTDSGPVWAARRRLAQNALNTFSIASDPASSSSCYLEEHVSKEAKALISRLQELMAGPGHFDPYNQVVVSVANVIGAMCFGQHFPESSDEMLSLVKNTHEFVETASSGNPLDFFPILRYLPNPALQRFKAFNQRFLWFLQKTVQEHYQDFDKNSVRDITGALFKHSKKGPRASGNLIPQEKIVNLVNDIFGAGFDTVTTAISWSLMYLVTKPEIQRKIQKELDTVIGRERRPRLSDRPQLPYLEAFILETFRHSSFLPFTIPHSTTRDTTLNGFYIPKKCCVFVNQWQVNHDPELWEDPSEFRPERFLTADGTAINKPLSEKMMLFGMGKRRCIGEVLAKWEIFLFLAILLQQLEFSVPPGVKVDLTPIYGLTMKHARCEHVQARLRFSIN
Method in brief: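 Human CYP1A2 (20nM) demethylated Luciferin-ME at its Km (100uM) in 100mM KPO4. After 10 min compound preincubation, NADPH regeneration ran the reaction 60 min at room temperature. Luciferin was read by luminescence, normalized to 57 uM furafylline.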

[4] = NFAT Signaling Pathway (AID 444); settings: Jurkat NFAT-bla M1, carbachol, beta-lactamase ratio, 5 h; at 7.69 µM (top of the series) unless noted;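 further: carbachol stimulus at about its EC50 of 1 µM final; on the % scale 0 is the no-effect control and ±100 the full control effect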
Method in brief: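 Jurkat cells with NFAT-driven β-lactamase reporter and co-expressed M1 receptor, stimulated with carbachol (final 1 uM, ~EC50), compound titration, 5 h at 37 °C. CCF4 loaded 1 h at RT; 460/530 nm ratio gave %activity and AC50.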

[5] = Stat Signaling Pathway (AID 446); settings: ME-180 SIE beta-lactamase reporter, IL-6 stimulated, 5 h; at 7.69 µM (top of the series) unless noted;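 further: ME-180 cervical cancer cells given 40 pM IL-6 alongside compound; SIE-controlled beta-lactamase reporter measured as 460/530 nm FRET emission ratio; on the % scale 0 is the no-effect control and ±100 the full control effect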
Method in brief: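 ME-180 cells carrying a SIE-driven beta-lactamase reporter are stimulated with 40 pM IL-6 for 5 h at 37C in the presence of compound. The 460/530 nm FRET substrate ratio is read after 2.5 h at RT. Data are normalised to 300 pM IL-6 and to 125 nM JAK inhibitor controls.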

[6] = molecular target: Glucocorticoid receptor (Homo sapiens) (UniProt P04150); assay: GR-GFP Redistribution (AID 450;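 active means compounds whose dose series gives a full or clear partial fitted curve of increased nuclear translocation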; further: potency means the concentration at half of the fitted maximal effect); settings: U2OS GR-GFP nuclear translocation, laser cytometry, 2 h
Chain of Glucocorticoid receptor (Homo sapiens) (P04150 whole entry, looked up, the tested form may be a part): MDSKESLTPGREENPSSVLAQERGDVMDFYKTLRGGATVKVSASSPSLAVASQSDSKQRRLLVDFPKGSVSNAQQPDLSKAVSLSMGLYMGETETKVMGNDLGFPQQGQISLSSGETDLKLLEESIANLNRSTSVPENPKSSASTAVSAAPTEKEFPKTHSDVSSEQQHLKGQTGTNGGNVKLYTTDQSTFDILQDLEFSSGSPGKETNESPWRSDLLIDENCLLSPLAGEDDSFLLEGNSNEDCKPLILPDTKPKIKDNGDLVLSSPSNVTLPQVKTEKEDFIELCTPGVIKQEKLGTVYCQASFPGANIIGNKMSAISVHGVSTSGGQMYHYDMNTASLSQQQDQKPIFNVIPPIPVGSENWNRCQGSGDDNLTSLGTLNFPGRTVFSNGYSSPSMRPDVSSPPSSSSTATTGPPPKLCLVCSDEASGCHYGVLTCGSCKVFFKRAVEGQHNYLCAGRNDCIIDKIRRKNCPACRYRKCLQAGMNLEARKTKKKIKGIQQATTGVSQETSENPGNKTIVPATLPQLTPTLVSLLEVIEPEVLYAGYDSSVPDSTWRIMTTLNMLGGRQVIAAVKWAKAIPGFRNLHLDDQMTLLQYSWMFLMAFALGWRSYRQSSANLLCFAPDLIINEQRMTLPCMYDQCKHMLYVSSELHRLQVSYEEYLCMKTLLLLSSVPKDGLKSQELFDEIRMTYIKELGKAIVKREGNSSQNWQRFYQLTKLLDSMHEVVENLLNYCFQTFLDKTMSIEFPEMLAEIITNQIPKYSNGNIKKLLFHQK

[7] = molecular target: Glucocorticoid receptor (Homo sapiens) (UniProt P04150); assay: GR-EFC Redistribution (AID 451; calls by dose curve; further: potency means the concentration at half of the fitted maximal effect); settings: CHO-K1 GR-EFC translocation, beta-gal luminescence, 2 h
Method in brief: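 CHO-K1 cells expressing nuclear EA and GR-ED fragments of b-gal; compounds titrated up to 46 uM final, 2 h at 37 C. GR nuclear translocation read as complemented b-gal luminescence after 1 h RT detection.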

[8] = molecular target: Mitogen-activated protein kinase 10 (Mus musculus) (UniProt Q61831); assay: JNK3 AlphaScreen Assay (AID 530); settings: JNK3 lysate, c-Jun phosphorylation; series mostly up to 11.4 µM;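 further: kinase came from lysate of stimulated human HepG2 cells; signal reports phosphorylation of biotinylated GST-cJun 1-79 at Ser73 with 10 µM ATP; on the % scale 0 is the no-effect control and ±100 the full control effect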
Method in brief: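 qHTS format: compounds tested as titrations against IL-1beta/TNF-alpha-activated HepG2 lysate JNK3 with biotin-GST-cJun substrate and 10 uM ATP at room temperature. Loss of anti-phospho-cJun AlphaScreen signal indicates inhibition.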

[9] = molecular target: 3',5'-cyclic-AMP phosphodiesterase 4B (Homo sapiens) (UniProt Q07343); assay: qHTS Assay for Inhibitors of PDE-IV (AID 607; active means well fitted activation curve with a large enough effect in the main read-out, with a control signal flat, not every such curve was filed as active; further: % of control where 0% means no effect); settings: HEK293 ACTOne CNG channel cells, membrane potential fluorescence; series mostly up to 22.9 µM
Chain of 3',5'-cyclic-AMP phosphodiesterase 4B (Homo sapiens) (Q07343 whole entry, looked up): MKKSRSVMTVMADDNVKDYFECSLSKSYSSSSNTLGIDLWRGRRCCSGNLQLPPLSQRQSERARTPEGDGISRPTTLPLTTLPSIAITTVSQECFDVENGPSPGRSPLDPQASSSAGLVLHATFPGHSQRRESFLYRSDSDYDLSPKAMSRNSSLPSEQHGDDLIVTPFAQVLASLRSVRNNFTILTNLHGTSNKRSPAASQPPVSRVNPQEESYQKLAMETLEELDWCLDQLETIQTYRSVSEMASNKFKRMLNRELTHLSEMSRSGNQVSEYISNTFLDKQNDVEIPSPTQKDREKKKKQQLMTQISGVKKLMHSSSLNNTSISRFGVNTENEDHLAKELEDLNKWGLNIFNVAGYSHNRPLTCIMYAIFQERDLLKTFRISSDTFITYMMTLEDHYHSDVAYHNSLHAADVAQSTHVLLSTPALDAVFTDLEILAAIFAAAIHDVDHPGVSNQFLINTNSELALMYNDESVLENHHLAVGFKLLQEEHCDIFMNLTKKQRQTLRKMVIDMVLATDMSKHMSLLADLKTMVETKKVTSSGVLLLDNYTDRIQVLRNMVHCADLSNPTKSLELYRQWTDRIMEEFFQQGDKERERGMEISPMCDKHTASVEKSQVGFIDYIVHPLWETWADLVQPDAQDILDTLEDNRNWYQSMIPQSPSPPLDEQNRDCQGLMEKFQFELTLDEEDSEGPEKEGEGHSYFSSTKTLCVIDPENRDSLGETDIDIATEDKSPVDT
Method in brief: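 HEK293 ACTOne cells with CNG channel (1000/well), endogenous PDE4; membrane potential dye, compounds up to 22.9 uM final. Fluorescence Ex 535/Em 590; RO 20-1724 (100 uM final) as reference.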

[10] = molecular target: Cytochrome P450 2C9 (Homo sapiens) (UniProt P11712); assay: qHTS Assay for Inhibitors and Substrates of Cytochrome P450 2C9 (AID 883; active means well fitted curve in the direction sought with a large enough effect; an effect the other way counts as inactive or inconclusive; further: nearly all actives have a fitted effect of over 60% in size; further: potency means the concentration at half of the fitted maximal effect); settings: recombinant CYP2C9, luciferin-H luminescence, 60 min; series mostly up to 11.4 µM
Chain of Cytochrome P450 2C9 (Homo sapiens) (P11712 whole entry, looked up): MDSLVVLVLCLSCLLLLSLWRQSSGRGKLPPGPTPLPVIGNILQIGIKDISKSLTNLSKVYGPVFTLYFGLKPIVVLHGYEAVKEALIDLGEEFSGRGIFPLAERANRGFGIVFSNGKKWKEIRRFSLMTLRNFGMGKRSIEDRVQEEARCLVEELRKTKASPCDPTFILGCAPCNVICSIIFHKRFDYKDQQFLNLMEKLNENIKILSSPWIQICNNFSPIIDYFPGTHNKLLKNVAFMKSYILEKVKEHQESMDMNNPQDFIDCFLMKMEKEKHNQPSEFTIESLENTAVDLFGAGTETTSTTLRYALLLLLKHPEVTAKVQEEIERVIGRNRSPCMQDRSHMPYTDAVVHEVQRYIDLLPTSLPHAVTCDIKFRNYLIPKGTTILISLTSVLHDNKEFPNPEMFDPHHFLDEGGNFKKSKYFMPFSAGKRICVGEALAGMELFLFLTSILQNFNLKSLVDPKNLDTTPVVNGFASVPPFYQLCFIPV
Method in brief: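 Human CYP2C9 (10nM) with Luciferin-H at 100uM (its KM) in 25mM KPO4; compound preincubated 10 min at 37C, then NADPH regeneration for 60 min at 37C. Luciferin read by luminescence after detection reagent; normalized to 57uM sulphaphenazole as full inhibition.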

[11] = molecular target: Cytochrome P450 3A4 (Homo sapiens) (UniProt P08684); assay: qHTS Assay for Inhibitors and Substrates of Cytochrome P450 3A4 (AID 884; active means well fitted curve in the direction sought with a large enough effect; an effect the other way counts as inactive or inconclusive; further: potency means the concentration at half of the fitted maximal effect; nearly all actives have a fitted effect of over 50% in size); settings: recombinant CYP3A4, Luciferin-PPXE luminescence; series mostly up to 57.1 µM
Chain of Cytochrome P450 3A4 (Homo sapiens) (P08684 whole entry, looked up): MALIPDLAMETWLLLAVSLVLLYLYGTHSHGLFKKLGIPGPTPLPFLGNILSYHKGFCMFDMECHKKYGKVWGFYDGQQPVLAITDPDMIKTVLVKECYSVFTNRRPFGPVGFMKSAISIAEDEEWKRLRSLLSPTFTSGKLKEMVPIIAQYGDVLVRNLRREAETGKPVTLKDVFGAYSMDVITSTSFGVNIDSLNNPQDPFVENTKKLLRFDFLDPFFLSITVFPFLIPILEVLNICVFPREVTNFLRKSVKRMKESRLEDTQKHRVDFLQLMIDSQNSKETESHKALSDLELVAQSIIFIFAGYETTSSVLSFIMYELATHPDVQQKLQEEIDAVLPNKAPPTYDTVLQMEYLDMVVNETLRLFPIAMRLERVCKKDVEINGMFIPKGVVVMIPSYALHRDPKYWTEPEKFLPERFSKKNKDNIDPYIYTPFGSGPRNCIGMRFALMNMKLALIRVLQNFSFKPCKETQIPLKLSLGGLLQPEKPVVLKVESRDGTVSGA
Method in brief: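 20 nM human CYP3A4 with 25 uM Luciferin-PPXE (at KM) in 200 mM KPO4, preincubated 10 min with compound; NADPH regeneration started a 60 min RT reaction. Luciferin detected by luminescence, normalized to 57 uM ketoconazole as full inhibition.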

[12] = molecular target: Cytochrome P450 3A4 (Homo sapiens) (UniProt P08684); assay: qHTS Assay for Activators of Cytochrome P450 3A4 (AID 885; active means well fitted curve in the direction sought with a large enough effect; an effect the other way counts as inactive or inconclusive; further: nearly all actives have a fitted effect of over 65% in size); settings: recombinant CYP3A4, Luciferin-PPXE luminescence, 60 min; series mostly up to 11.4 µM
Method in brief: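 Human CYP3A4 (20 nM) with Luciferin-PPXE at 25 uM (its KM) in 200 mM KPO4; 10 min compound preincubation, then NADPH regeneration and 60 min reaction at RT. Luciferin read by luminescence; normalized to 57 uM ketoconazole full inhibition.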

[13] = molecular target: Cytochrome P450 2D6 (Homo sapiens) (UniProt P10635); assay: qHTS Assay for Inhibitors and Substrates of Cytochrome P450 2D6 (AID 891; active means well fitted curve in the direction sought with a large enough effect; an effect the other way counts as inactive or inconclusive; further: potency means the concentration at half of the fitted maximal effect; nearly all actives have a fitted effect of over 60% in size); settings: recombinant CYP2D6, luciferin-ME EGE luminescence; series mostly up to 11.4 µM
Chain of Cytochrome P450 2D6 (Homo sapiens) (P10635 whole entry, looked up): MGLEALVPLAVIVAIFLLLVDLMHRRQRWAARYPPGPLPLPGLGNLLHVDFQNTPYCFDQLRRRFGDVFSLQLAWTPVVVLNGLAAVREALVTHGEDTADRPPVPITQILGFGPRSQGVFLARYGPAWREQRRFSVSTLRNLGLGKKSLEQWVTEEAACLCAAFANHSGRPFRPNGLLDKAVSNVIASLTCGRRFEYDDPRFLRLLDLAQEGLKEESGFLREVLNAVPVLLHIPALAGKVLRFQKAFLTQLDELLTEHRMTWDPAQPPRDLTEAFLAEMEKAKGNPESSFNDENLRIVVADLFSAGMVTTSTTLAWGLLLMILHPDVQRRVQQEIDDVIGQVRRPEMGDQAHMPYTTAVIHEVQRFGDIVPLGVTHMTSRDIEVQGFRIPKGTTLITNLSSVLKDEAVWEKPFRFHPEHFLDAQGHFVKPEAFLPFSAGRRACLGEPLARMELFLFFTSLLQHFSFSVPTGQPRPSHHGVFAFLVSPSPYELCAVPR
Method in brief: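 Human CYP2D6 (5 nM) with 30 uM Luciferin-ME EGE (at Km) in 100 mM KPO4, compound preincubated 10 min, then NADPH regeneration system for 60 min at room temperature. Luciferin read by luminescence; normalized to 1.43 uM quinidine.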

[14] = molecular target: Cytochrome P450 2C19 (Homo sapiens) (UniProt P33261); assay: qHTS Assay for Inhibitors and Substrates of Cytochrome P450 2C19 (AID 899; active means well fitted curve in the direction sought with a large enough effect; an effect the other way counts as inactive or inconclusive; further: potency means the concentration at half of the fitted maximal effect; nearly all actives have a fitted effect of over 60% in size); settings: recombinant CYP2C19, luciferin-H EGE luminescence; series mostly up to 11.4 µM
Chain of Cytochrome P450 2C19 (Homo sapiens) (P33261 whole entry, looked up): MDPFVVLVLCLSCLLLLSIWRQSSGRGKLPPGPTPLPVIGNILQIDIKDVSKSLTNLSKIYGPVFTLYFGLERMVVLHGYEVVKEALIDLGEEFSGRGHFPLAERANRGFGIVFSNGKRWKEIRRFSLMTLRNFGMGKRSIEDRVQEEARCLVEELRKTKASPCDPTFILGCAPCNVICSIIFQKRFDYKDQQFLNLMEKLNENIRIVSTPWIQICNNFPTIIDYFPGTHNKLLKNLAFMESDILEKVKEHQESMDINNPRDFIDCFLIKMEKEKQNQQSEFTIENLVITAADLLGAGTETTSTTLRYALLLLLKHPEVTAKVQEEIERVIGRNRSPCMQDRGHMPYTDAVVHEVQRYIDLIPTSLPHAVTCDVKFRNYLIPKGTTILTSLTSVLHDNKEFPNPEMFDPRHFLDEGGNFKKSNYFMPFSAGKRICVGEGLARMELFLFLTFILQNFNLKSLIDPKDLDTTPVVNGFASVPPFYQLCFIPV
Method in brief: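 5 nM human CYP2C19 with 10uM Luciferin-H EGE (at KM) in 50mM KPO4, compound preincubated 10 min at 37C, then NADPH regeneration for 60 min at 37C. Luciferin read by luminescence after detection reagent; normalized to 57uM ketoconazole as full inhibition.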

[15] = qHTS Assay for Identification of Small Molecule Agonists for Hypoxia Response Element Signaling Pathway (AID 914; active means well fitted activation curve with a large enough effect in the signal ratio, with a control signal flat, not every such curve was filed as active; the % refers to the signal ratio; further: % of control where 0% means no effect); settings: ME-180 (cervical carcinoma) HRE-bla reporter, beta-lactamase ratio, CoCl2, 17 h; activation: hits give high values
Method in brief: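 Cells were plated overnight, pin-dosed with compound in a titration series, co-stimulated with EC50 CoCl2 and incubated 17 hours at 37 degrees Celsius. CCF4 substrate was then loaded, and AC50 values came from the 460nm/530nm ratio.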

Row | Structure (SMILES) | Potency [1] | activity change, negative = inhibition [2] | activity change, negative = inhibition [3] | activity change, negative = inhibition [4] | activity, negative = inhibition [5] | Potency [6] | Potency [7] | Potency [8] | Potency [9] | Potency [3] | Potency [10] | Potency [11] | Potency [12] | Potency [13] | Potency [14] | activation [15]
1 | O=C(O)CSc1cc(-c2ccccc2)nc2ccccc12 | > 11.4 µM | 4.39% | -4.7% [at 2.29 µM] | 10.2% | -6.65% | > 46 µM | > 9.22 µM | inactive | inactive |  |  |  |  |  |  | 
2 | Cc1[nH]c2ccccc2c1-c1cc(-c2cc(-c3c(C)[nH]c4ccccc34)on2)no1 | > 11.4 µM | 5.07% |  | -7.58% | -1.93% | > 46 µM | > 9.22 µM | inactive | inactive | 398 nM (active) | inactive |  |  |  |  | 
3 | CC(C)c1ccc(/C=C2\C=C(c3ccc4ccccc4c3)OC2=O)cc1 | > 11.4 µM | -7.05% | -24.7% [at 2.29 µM] | -17% | 4.97% | > 46 µM | > 9.22 µM | inactive | inactive |  |  |  |  |  |  | 
4 | COc1c(NC(C)=O)c2ccccc2c2ccccc12 | > 11.4 µM | -1.26% |  | -6.36% | 1.8% | > 46 µM | > 9.22 µM | inactive | inactive | 398 nM (active) | inactive |  |  |  |  | 
5 | NNC(=O)Cc1cccnc1 | > 11.4 µM | -8.16% |  | 7.3% | 3.84% | > 46 µM | > 9.22 µM | inactive | inactive | 631 nM (active) | inactive | 3.16 µM (active) | inactive |  |  | 
6 | S=C(S)NCCCn1ccnc1 | > 11.4 µM | 7.59% |  | -2.39% | 6.25% | > 46 µM | > 9.22 µM | inactive | inactive | 3160 nM (active) | 2 µM (active) |  |  | 794 nM (active) |  | 
7 | COc1ccc([C@@H](Nc2ccccn2)c2cc(C(C)(C)C)cc(C(C)(C)C)c2O)cc1 | > 11.4 µM | -15.8% | 1.2% [at 2.29 µM] | -8.5% | -15.2% | > 46 µM | > 9.22 µM | inactive | inactive |  | 2.51 µM (active) |  | inactive |  | 2.51 µM (active) | 3.06%
8 | N#CC[N+]1(Cc2ccccn2)CCCC1 | > 11.4 µM | -12.2% | 3.4% [at 2.29 µM] | 0.385% | -1.41% | > 46 µM | > 9.22 µM | inactive | inactive |  |  |  |  |  |  | 
9 | NNC(=O)CCc1ccc2ccc3ccccc3c2c1 | > 11.4 µM | -3.44% |  | 13.8% | -11% | > 46 µM | > 9.22 µM | inactive | inactive | 31.6 nM (active) | 1.58 µM (active) | 0.398 µM (active) | inactive | 1580 nM (active) | 0.251 µM (active) | 
10 | O=c1[nH]c(SCc2c(Cl)c(Cl)c(Cl)c(Cl)c2Cl)nc(=S)[nH]1 | > 11.4 µM | 6.9% |  | 13.5% | -6.17% | > 46 µM | > 9.22 µM | inactive | inactive | 1000 nM (active) | 1.26 µM (active) | 3.16 µM (active) | inactive |  |  | 
11 | O=C(Nc1cccc2ccccc12)c1ccccc1 | > 11.4 µM | -4.06% |  | -11.4% | 3.33% | > 46 µM | > 9.22 µM | inactive | inactive | 3980 nM (active) | inactive | 3.16 µM (active) | inactive |  |  | 
12 | Cc1[nH]c2ccccc2c1-c1cc(-c2cc(-c3c(C)[nH]c4ccccc34)nc(N)n2)nc(N)n1 | > 11.4 µM | -6.63% |  | 1.59% | -4.41% | > 46 µM | > 9.22 µM | inactive | inactive | 398 nM (active) |  |  |  |  |  | 
13 | O=C(O)c1[nH]c2c([N+](=O)[O-])cc([N+](=O)[O-])cc2c1C(=O)O | > 11.4 µM | 0.189% |  | 2.5% | -6.73% | > 46 µM | > 9.22 µM | inactive | inactive | 126 nM (active) | 3.16 µM (active) |  |  |  |  | 
